Results from the OligoGym collection.

Target: TNK1
Assay: pooled miR-30 sensor sort-seq; sequence = guide strand
Conditions: shRNA
Note: reference of the scale not given here.

| Sequence | sensor-assay potency score (higher = more potent) |
| --- | --- |
| TTGCCTTCTTTCTGTCTCCATC | -1.2 |
| TTCAGAGCTTCGGACAGTCTGC | -0.64 |
| TAGTGCTGTCTGGCACTCCTGG | -1.01 |
| TTTCTGTCTCCATCTATGCTTC | -0.886 |
| TTTGAAGGTGCGACCATTCTGG | 0.416 |

Target: TNKS2
Assay: as above
Conditions: shRNA

| Sequence | sensor-assay potency score (higher = more potent) |
| --- | --- |
| TTACTCTGTTATATCCTGCTGC | 0.643 |
| TATACTTTATTAGTAGAGCTGC | 0.192 |
| TAAATTTCCATAAATCAGCTAC | 0.246 |
| TAGTTTCTTGTTACAAACCTTC | -0.305 |
| TTCCACTTGAACTAACTACTGA | 0.487 |
| TTTCTTGTTACAAACCTTCTGA | 0.0757 |
| TTTTGATTCGAGTAACATCAGC | -1.09 |
| TTTAATTGCAGCTTCATGGAGA | 0.599 |
| TTACAGTTTCGACATCTCCAGC | -0.869 |
| TTATGCTAAAATCTACTCCTGG | 0.0124 |

Target: TNKS
Assay: as above
Conditions: shRNA

| Sequence | sensor-assay potency score (higher = more potent) |
| --- | --- |
| TTTAATAGCAGCTTCATGCAGA | 0.637 |
| TTAGCTAAGTCTGCTTCTCTGG | -0.647 |
| TACTCTACAACAGACACGCGGT | -0.0381 |
| ATGAACATCAGCACCATGCTGA | 0.272 |
| TAACTTTAGCTAAGTCTGCTTC | -0.439 |
| TTTTGCTGAAGGATCTGCCAGG | -0.435 |
| TTTCATTAACATTTGCTCCTTT | 0.974 |
| TGTTCTACAACATCCTTCCTTC | 0.712 |
| TTGCATGAACATCAGCACCATG | -0.893 |
| TATAGGTGTACTCTCACTCAGA | -0.676 |
| TTCTCGAATAGTACTTTGCATC | -0.948 |

Target: TNP2
Assay: as above
Conditions: shRNA

| Sequence | sensor-assay potency score (higher = more potent) |
| --- | --- |
| TTGCCTTCCAAGTTCTTTCTGT | 0.0693 |
| TTTCTGTTCTTGGGGCAGCGGC | -1.14 |
| TTTTGTGGCGCTTTGGTGGTGG | 0.492 |
| TCTGTCTGCAACTCTGGCTGAA | -0.415 |
| TACACCTGCTGGATCCTCTTGG | 0.0749 |
| TGGTTTTGTACACCTGCTGGAT | -0.833 |
| TTTGGTGGTGGACTAGTGTTGG | -0.0566 |
| TTGGTTTTGTACACCTGCTGGA | 0.278 |
| TTCTTTCTGTTCTTGGGGCAGC | -0.411 |
| TTGTACACCTGCTGGATCCTCT | -0.394 |
| TGGACTAGTGTTGGGACTCTGG | -0.968 |
| AAGTTCTTTCTGTTCTTGGGGC | -0.319 |
